In PubChem BioAssay:
For part of these data: Potency and affinity values are given separately. Inconclusive results are not listed. This is one part of the list. A call without a number means that no potency is given here. Active and inactive are the calls of the source. Unless noted, how the calls were made is not given here.

Legend:
[1] = NIH:OVCAR-3 ovarian cancer cell cytotoxicity, dose response, PAX8 inhibitor project, plate reader, dry powder samples (AID 743044); details: max activity: at 35 µM, stronger effect = lower value unless noted
[2] = IOSE-T80 ovarian epithelial cell cytotoxicity, dose response, cytotoxicity control for PAX8 inhibitor project, plate reader, dry powder samples (AID 743045);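 further: more negative values mean more cell killing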
[3] = non-specific cell cytotoxicity, dose response, cytotoxicity control for PAX8 inhibitor project, plate reader, dry powder samples (AID 743021)
[4] = A2780 ovarian cancer cell cytotoxicity, dose response, cytotoxicity control, plate reader, dry powder samples (AID 743046)
[5] = IGROV1 ovarian cancer cell cytotoxicity, dose response, PAX8 inhibitor project, plate reader, dry powder samples (AID 743043);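 further: more negative means fewer viable cells or more cytotoxicity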
[6] = Ring1 mRNA increase in mouse ESCs, confirmation, esBAF inhibitor project, cell-based, mouse ESC, RT-qPCR, cherry-pick (AID 743176;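 active means Ring1 gene expression raised more than 2-fold over untreated cells in both replicates at either tested dose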;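 further: Ring1 transcript normalised to actin housekeeping signal by TaqMan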); details: mouse ESC E14, Ring1 mRNA RT-qPCR fold change, stronger effect = higher value
[7] = Fgf4 mRNA decrease in mouse ESCs, confirmation, esBAF inhibitor project, cell-based, mouse ESC, RT-qPCR, cherry-pick (AID 743177;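 active means Fgf4 expression under 0.8 fold of control in both repeat measurements at one or both tested doses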;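 further: Fgf4 transcript normalised to actin in duplex TaqMan qPCR; cells exposed to compound for 24 h before lysis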); details: mouse ESC E14, Fgf4 mRNA qPCR fold change, stronger effect = lower value
[8] = esBAF inhibition via Bmi1 de-repression, confirmation, cell-based, RT-qPCR, mouse ESC, single point, cherry-pick (AID 743180;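 active means Bmi1 expression fold change above 6 at either tested concentration, seen in replicate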); details: mouse ESC E14, Bmi1 mRNA qPCR fold, stronger effect = higher value
[9] = A549 cell cytotoxicity, cytotoxicity control, plate reader, single point, cherry-pick (AID 743188); details: at 25 µM
[10] = HepG2 cell cytotoxicity, cytotoxicity control, plate reader, single point, cherry-pick (AID 743189; in the data active means activity change below about -50%); details: at 25 µM, stronger effect = lower value
[11] = HEK293 cell cytotoxicity, cytotoxicity control, plate reader, single point, cherry-pick (AID 743190; in the data active means activity change below about -38%, passing the limit was not always enough); details: at 25 µM
[12] = HepG2 cell cytotoxicity, dose response, cytotoxicity control, plate reader, cherry-pick, antagonist series (AID 743416)
[13] = A549 cell cytotoxicity, dose response, cytotoxicity control, plate reader, cherry-pick, antagonist series (AID 743412)
[14] = cytotoxicity in OVCAR8 ovarian cancer cells, dose response, PAX8 project, cell-based, plate reader, dry powder samples (AID 743197)

In the case of `N#C[C@H]1[C@@H](c2ccc(C#Cc3cccc(F)c3)cc2)[C@@H](CO)N1C(=O)C1CCCC1`, the outcome [1] is reported as “inactive” and the outcome [2] is reported as “inactive”.
In the case of `N#C[C@H]1N[C@H](CO)[C@@H]1c1ccc(C#Cc2ccccc2F)cc1`, the outcome [3] is reported as “inactive”, the outcome [2] is reported as “inactive” and the outcome [4] is reported as “inactive”.
In the case of `O=C(Nc1ccc(OCC(F)(F)C(F)F)c(C(F)(F)F)c1)c1ccccc1O`, the outcome [3] is reported as “inactive”, the outcome [2] is reported as “inactive” and the outcome [4] is reported as “inactive”.
With `N#C[C@@H]1[C@@H](c2ccc(C#Cc3ccccc3F)cc2)[C@@H](CO)N1C(=O)C1CCCC1` the outcome [4] was “inactive”.
For `N#C[C@@H]1[C@@H](c2ccc(C3=CCCCC3)cc2)[C@@H](CO)N1C(=O)NC1CCCCC1`, the outcome [3] was “inactive”, the outcome [5] was “inactive” and the outcome [1] was “inactive”. For the same compound, the outcome [2] was “inactive” and the outcome [4] was “inactive”.
With `CC(C)CCCCCCCCCCCCC(=O)NCC(=O)NC1C(C)OC(Nc2ncnc3nc[nH]c23)C(O)C1O` (centres undefined) the outcome [3] was “inactive”.
For `Cn1c(CCN2CCCC2)nc2cc(NS(=O)(=O)c3ccc(Cl)cc3)ccc21`, the outcome [3] was “inactive”, the outcome [2] was “inactive” and the outcome [4] was “inactive”.
With `COc1cccc(N2CCN(C(=O)c3ccc(CS(=O)c4ccccc4Cl)o3)CC2)c1` (centres undefined) the outcome [3] was “inactive”.
In the case of `CCc1c(C)sc(NC(=O)c2cccs2)c1C(N)=O`, the fold change ([6]; Ring1 fold increase, at 7 µM) is reported as 1.31, the fold change ([6]; at 33 µM) is reported as 0.944 (inactive) and the Fgf4 expression fold change ([7]; Fgf4 expression, at 7 µM) is reported as 1.09. The Fgf4 expression fold change ([7]; at 33 µM) was 1.11 (inactive), the fold change ([8]; Bmi1 de-repression, at 7 µM) was 1.35 and the fold change ([8]; at 33 µM) was 1.67 (inactive). For the same compound, the cell viability change % (negative = cytotoxic) [9] was -14% (inactive), the activity change, negative = inhibition [10] was -29% (inactive) and the activity change, negative = inhibition [11] was -22.2% (inactive).
In the case of `O=C(CCCN1C(=O)/C(=C\c2cccc(Br)c2)SC1=S)Nc1ccccn1`, the outcome [3] is reported as “inactive” and the outcome [4] is reported as “inactive”.
With `C/C(=C\C(=O)c1cccnc1)Nc1ccc(C)c(C)c1` the fold change ([6]; Ring1 fold increase, at 7 µM) was 1.22, the fold change ([6]; at 33 µM) was 1.07 (inactive) and the Fgf4 expression fold change ([7]; Fgf4 expression, at 7 µM) was 1.06. For the same compound, the Fgf4 expression fold change ([7]; at 33 µM) was 0.903 (inactive), the fold change ([8]; Bmi1 de-repression, at 7 µM) was 1.46 and the fold change ([8]; at 33 µM) was 1.59 (inactive). For the same compound, the cell viability change % (negative = cytotoxic) [9] was -3.61% (inactive), the activity change, negative = inhibition [10] was 12.6% (inactive) and the activity change, negative = inhibition [11] was -0.923% (inactive).
For `O=C1CN(C(=O)Cn2ncc(Cl)c(Cl)c2=O)c2ccccc2N1`, the outcome [3] was “inactive”.
In the case of `COc1ccc(CCNc2nnc(Sc3nnnn3-c3ccccc3)s2)cc1OC`, the outcome [3] is reported as “inactive”.
With `CCCC(=O)NC(c1ccc(C(C)C)cc1)c1ccc2cccnc2c1O` (centres undefined) the outcome [3] was “inactive”.
With `CCOC(=O)c1c(-c2ccc(F)cc2)csc1NC(=O)CN1C(=O)NC2(CCCCC2C)C1=O` (centres undefined) the outcome [3] was “inactive”.
For `COc1cccc(C#Cc2ccc([C@@H]3[C@@H](C#N)N(C(=O)C4CCCC4)[C@@H]3CO)cc2)c1`, the outcome [3] was “inactive”, the outcome [5] was “inactive” and the outcome [1] was “inactive”. For the same compound, the outcome [2] was “inactive” and the outcome [4] was “inactive”.
In the case of `Cc1ccc(-c2nc(COC(=O)c3c(C)noc3C)cs2)cc1`, the fold change ([6]; Ring1 fold increase, at 7 µM) is reported as 1.44, the fold change ([6]; at 33 µM) is reported as 1.18 (inactive) and the Fgf4 expression fold change ([7]; Fgf4 expression, at 7 µM) is reported as 1.15. The Fgf4 expression fold change ([7]; at 33 µM) was 1.07 (inactive), the fold change ([8]; Bmi1 de-repression, at 7 µM) was 1.56 and the fold change ([8]; at 33 µM) was 1.73 (inactive). For the same compound, the cell viability change % (negative = cytotoxic) [9] was -1.11% (inactive), the activity change, negative = inhibition [10] was -41.9% (inactive) and the activity change, negative = inhibition [11] was -15.3% (inactive).
With `C[C@@H]1CN([C@H](C)CO)C(=O)c2cc(NS(=O)(=O)c3ccccc3)ccc2O[C@@H](C)CCCCO[C@@H]1CN(C)Cc1ccc(C(F)(F)F)cc1` the outcome [2] was “inactive”.
In the case of `COC(=O)[C@@]1(CCS(=O)(=O)c2ccccc2)N=C(c2ccc(OCCCO)cc2)O[C@H]1c1ccccc1`, the outcome [3] is reported as “inactive”, the outcome [5] is reported as “inactive” and the outcome [2] is reported as “inactive”. The outcome [4] was “inactive”.
For `O=C(O)c1cccc(COc2ccc3c(c2)CCC3)c1`, the outcome [3] was “inactive” and the outcome [12] was “inactive”.
For `Cc1cc(C(C)(C)C)cc(C)c1Cn1c2[n+](c3ccc(C(F)(F)F)cc31)CCCCC2`, the outcome [3] was “inactive”.
With `CC(C)c1cc(C(=O)OCC(=O)N2CCN(C(=O)c3ccco3)CC2)c(O)c(C(C)C)c1` the outcome [3] was “inactive”, the outcome [5] was “inactive” and the outcome [2] was “inactive”. The outcome [4] was “inactive”.
With `CSC(=Nc1ccccc1)N=C(SCc1ccccc1)N(C)C` the outcome [3] was “inactive”.
For `COc1cccc(C#Cc2ccc([C@@H]3[C@@H](C#N)N(C(=O)C4CCCCC4)[C@@H]3CO)cc2)c1`, the outcome [3] was “inactive”, the outcome [5] was “inactive” and the outcome [1] was “inactive”. The outcome [2] was “inactive” and the outcome [4] was “inactive”.
In the case of `C[C@H](O)[C@@H]1CN2CCc3c([nH]c4ccc(-c5ccc6c(c5)OCO6)cc34)[C@@H]2C[C@@H]1N(C)C(=O)NC1CCCCC1`, the outcome [3] is reported as “inactive”.
For `CN1c2ccccc2N(C)C1(C)c1ccccc1`, the outcome [3] was “inactive”.
For `N#C[C@H]1[C@@H](c2ccc(C3=CCCC3)cc2)[C@@H](CO)N1C(=O)NC1CCCCC1`, the outcome [3] was “inactive”, the outcome [5] was “inactive” and the outcome [1] was “inactive”. For the same compound, the outcome [4] was “inactive”.
For `Cc1cc(C2=NNC(=NC3CC3)SC2)c(C)n1-c1ccccc1F`, the outcome [3] was “inactive”.
In the case of `COc1ccc2sc(NC(=O)c3ccco3)nc2c1`, the outcome [13] is reported as “inactive”.
With `O=C(Nc1nc(-c2ccc(S(=O)(=O)N3CCOCC3)cc2)cs1)c1ccccc1` the outcome [13] was “inactive”.
In the case of `O=S(=O)(NC[C@@H]1CC[C@@H]2[C@@H](CN2CC(c2ccccc2)c2ccccc2)O1)c1ccccc1F`, the outcome [14] is reported as “inactive”.
In the case of `Cc1ccc(-c2cc(C(=O)N(C)Cc3cnn(C)c3C)c3cc(Br)ccc3n2)cc1`, the outcome [13] is reported as “inactive”.
With `O=C(NN=Cc1ccc2c(c1)CCC2)c1ccccc1O` the fold change ([6]; Ring1 fold increase, at 7 µM) was 1.13, the fold change ([6]; at 33 µM) was 1.24 (inactive) and the Fgf4 expression fold change ([7]; Fgf4 expression, at 7 µM) was 0.906. The Fgf4 expression fold change ([7]; at 33 µM) was 0.972 (inactive), the fold change ([8]; Bmi1 de-repression, at 7 µM) was 1.51 and the fold change ([8]; at 33 µM) was 1.77 (inactive). The cell viability change % (negative = cytotoxic) [9] was -5.69% (inactive), the activity change, negative = inhibition [10] was -32.1% (inactive) and the activity change, negative = inhibition [11] was 0.295% (inactive).
With `CCS(=O)(=O)n1nc(-c2ccc(OC)cc2)nc1SC` the fold change ([6]; Ring1 fold increase, at 7 µM) was 1.25, the fold change ([6]; at 33 µM) was 1.01 (inactive) and the Fgf4 expression fold change ([7]; Fgf4 expression, at 7 µM) was 0.938. The Fgf4 expression fold change ([7]; at 33 µM) was 1.05 (inactive), the fold change ([8]; Bmi1 de-repression, at 7 µM) was 1.24 and the fold change ([8]; at 33 µM) was 1.6 (inactive). For the same compound, the cell viability change % (negative = cytotoxic) [9] was -13.7% (inactive), the activity change, negative = inhibition [10] was -11.2% (inactive) and the activity change, negative = inhibition [11] was -16.8% (inactive).
For `COC(=O)/C(=C1\Oc2ccc(C(C)(C)C)cc2S1)C(F)(F)F`, the fold change ([6]; Ring1 fold increase, at 7 µM) was 1.4, the fold change ([6]; at 33 µM) was 1.09 (inactive) and the Fgf4 expression fold change ([7]; Fgf4 expression, at 7 µM) was 1.06. For the same compound, the Fgf4 expression fold change ([7]; at 33 µM) was 0.881 (inactive), the fold change ([8]; Bmi1 de-repression, at 7 µM) was 1.51 and the fold change ([8]; at 33 µM) was 1.42 (inactive). The cell viability change % (negative = cytotoxic) [9] was -9.79% (inactive), the activity change, negative = inhibition [10] was -31.4% (inactive) and the activity change, negative = inhibition [11] was 0.258% (inactive).
For `C[C@@H]1CN([C@H](C)CO)C(=O)CCCn2nncc2CO[C@H]1CN(C)C(=O)Nc1cccc2ccccc12`, the outcome [13] was “inactive”.
